CHO-K1 Ca antag – counter-screen for M1 antagonists: effect in parental CHO-K1 cells; inhibition, % at 3 µM; 360,000 compounds, 0.6% hits; ATP-induced calcium, Fluo-8 fluorescence;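 active means inhibition above a per-plate cutoff, the plate's mean sample inhibition plus 3 SD, cut at about 24% in these data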
CHRM1 antagonist – human M1 muscarinic receptor antagonists, primary screen, CHO-K1 cells, Fluo-8 calcium fluorescence, 1536-well. AID 588852, 2011. inhibition, % at 3 µM. CHO-K1 hM1, ACh EC80 antagonist. 360,000 compounds, 1.3% hits. Muscarinic acetylcholine receptor M1 (Homo sapiens), P11229;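 active means percent inhibition above its own plate's cutoff, namely the mean of that plate's compound wells plus 3 SD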;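 further: peak over basal fluorescence ratio during 140 s after agonist addition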
Target sequence (P11229 whole entry, looked up): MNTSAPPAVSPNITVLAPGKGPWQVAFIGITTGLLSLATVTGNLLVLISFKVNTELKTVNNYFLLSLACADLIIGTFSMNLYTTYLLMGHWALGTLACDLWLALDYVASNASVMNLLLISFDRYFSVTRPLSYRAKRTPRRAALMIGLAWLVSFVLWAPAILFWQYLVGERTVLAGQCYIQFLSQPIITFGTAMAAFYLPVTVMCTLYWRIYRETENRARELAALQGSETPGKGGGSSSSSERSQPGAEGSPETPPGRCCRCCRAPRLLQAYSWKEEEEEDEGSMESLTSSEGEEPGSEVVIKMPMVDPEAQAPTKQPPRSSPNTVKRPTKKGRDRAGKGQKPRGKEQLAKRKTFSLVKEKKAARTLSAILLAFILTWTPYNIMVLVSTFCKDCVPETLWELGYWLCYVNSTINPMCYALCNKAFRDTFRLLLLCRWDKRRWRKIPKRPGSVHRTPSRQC
CHRM1 PAM – human M1 muscarinic receptor positive allosteric modulators, primary screen, CHO-K1 cells, Fluo-8 calcium fluorescence, 1536-well. CHO-K1 hM1, ACh EC20; 0% = ACh EC20, 100% = maximal ACh. activation, % at 3 µM. 360,000 compounds, 0.088% hits. AID 588819, 2011; in the data active means activation above about 19%, passing the limit was not always enough
CHO-K1 Ca ag – counter-screen for M1 agonists: effect in parental CHO-K1 cells; Fluo-8 calcium fluorescence; scaled to maximal ATP response, vehicle zero; activation, % at 3 µM; 360,000 compounds, 0.48% hits; in the data active means activation above about 15%;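 further: untransfected CHO-K1 host cells lacking M1 receptor as counterscreen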
CHRM1 agonist – human M1 muscarinic receptor agonists, primary screen, Fluo-8 calcium fluorescence, CHO-K1 cells, HTS; AID 588814, 2011; Muscarinic acetylcholine receptor M1 (Homo sapiens), P11229; activation, % at 3 µM; CHO-K1 hM1, agonist mode; 0% DMSO, 100% acetylcholine EC100; 360,000 compounds, 0.33% hits;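 active means activation above the run's mean compound activation plus 3 SD, cut at about 16% in these data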;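 further: peak over basal fluorescence ratio within a 140 s kinetic read after compound addition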
M1 PAM parental – nonselective calcium activators in parental CHO-K1 cells, primary screen, counter-screen for M1 PAM project, cell-based, Fluo-8 calcium fluorescence, full deck, 1536-well; ATP EC20; 0% at ATP EC20, 100% at ATP max; activation, % at 3 µM; 360,000 compounds, 0.02% hits;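 active means activation above the run cutoff, the mean activation of all test compounds plus 3 SD, cut at about 40% in these data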;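 further: peak over basal fluorescence ratio in a 140 s read after ATP addition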
Numbers stand for hits; . = inactive; / = no result given. Hits are enriched below; roughly 2.3% of the tested compounds scored in any of these assays.

SMILES	CHO-K1 Ca antag	CHRM1 antagonist	CHRM1 PAM	CHO-K1 Ca ag	CHRM1 agonist	M1 PAM parental
CC(=O)c1ccc(NC(=S)NCc2ccc(Cl)cc2Cl)cc1	.	.	.	16	.	.
Cc1sc2ncnc(N3CCC(C(=O)N(C)CC(=O)Nc4ccccc4Br)CC3)c2c1C	.	34.7	.	.	.	.
CN(C)c1ccc(/C=C/C(=O)c2cccc(Br)c2)cc1	40	81	.	53	164	.
Cc1cc(=O)n2nc(N3CCCC(C(=O)N4CCc5ccccc54)C3)sc2n1 (centres undefined)	.	96.7	.	.	.	.
CCOc1ccc(S(=O)(=O)Nc2nc3ccccc3nc2Cl)cc1	.	.	.	.	.	.
C=CCNC(=O)c1cc2cc(Cl)ccc2nc1N	.	/	/	.	/	.
COc1cccc(C2=Cc3ccc(F)cc3C(CC(C)=O)N2c2ccc(C#CC3(O)CCCCC3)cc2)c1 (centres undefined)	.	/	/	.	/	46
CC(=O)c1ccc(S(=O)(=O)N2CCN(c3nc(-c4cccnc4)nc4ccccc34)CC2)cc1	.	76	.	.	.	.
COc1ccc(CN2CCN(CCc3ccccc3)C(CCO)C2)c(Cl)c1OC (centres undefined)	.	.	.	.	.	.
COc1cccc(CN(C)C(=O)c2cccc(S(=O)(=O)N3CCN(c4ccccc4)CC3)c2)c1OC	.	.	.	.	.	.
CCOC(=O)CNC(=O)CNC(=O)c1nn(-c2ccc(OC)c(OC)c2)c(=O)c2ccccc12	.	.	.	.	.	.
O=C(NCc1ccccc1Cl)c1ccc2c(=O)n(CCCN3CCCC3=O)c(=S)[nH]c2c1	30	.	.	.	.	.
COc1ccc(NC(=O)COc2ccccc2Cc2ccccc2)cc1S(=O)(=O)N1CCOCC1	.	.	.	.	.	.
CC1=C(C(=O)Nc2ccc(F)cc2)C(c2ccncc2)C2=C(CCCC2=O)N1 (centres undefined)	24	.	.	.	.	.
CC(C)C[C@H]1CN(CCCC[C@H]2CNC(=O)C(=O)N2CCc2ccccc2)C(=O)C(=O)N1CC1CCCCC1	.	/	/	.	/	.
O=C(NCc1cccs1)c1ccc(S(=O)(=O)N2CCOCC2)cc1	.	.	.	.	.	.
CCn1c(SCC(=O)Nc2ccc3c(c2)OCO3)nnc1C(C)C	.	.	.	.	.	.
O=C(NCc1cc(C(F)(F)F)ccc1Cl)c1cccc2c1C(=O)c1ccc(N3CCC(N4CCCCC4)CC3)cc1S2(=O)=O	.	32	.	.	.	.
O=C(N/N=C/C(Cl)=C/c1ccccc1)c1ccc2c(c1)OCO2	.	.	.	.	.	.
c1ccc(NCn2cncn2)nc1	28	.	.	.	.	.
CCCCC1(Cc2ccc([N+](=O)[O-])cc2)C(=O)N(c2ccccc2)N(c2ccccc2)C1=O	.	35.9	.	.	.	.
O=C(Cn1nc(C(=O)O)c2ccccc2c1=O)Nc1cccc(S(=O)(=O)N2CCOCC2)c1	.	.	.	.	.	.
C=CCc1cc(Cl)ccc1OCCN(C)C	.	25.2	.	.	.	.
COCCCN1C(=O)C(CC(=O)NCCc2ccccn2)CC(C(=O)N2CCOCC2)=C1C (centres undefined)	.	.	.	.	.	.
O=C(COC(=O)c1cc(=O)[nH]c2ccccc12)NCCc1ccccc1	.	.	.	.	.	.
SMILES	CHO-K1 Ca antag	CHRM1 antagonist	CHRM1 PAM	CHO-K1 Ca ag	CHRM1 agonist	M1 PAM parental
CCN(C(=O)c1ccc(NC(=O)Cc2ccccc2)cc1)c1ccccc1	.	.	.	15.9	.	.
CCOC(=O)c1c(OCCO)nn(-c2ccc(Cl)cc2)c1N	33	.	.	.	.	.
CC(=O)c1cccc(NC(=O)CCc2nc3sc4c(c3c(=O)[nH]2)CCCC4)c1	.	.	.	.	.	.
CCCCCn1c(=S)[nH]c2cc(C(=O)N3CCN(C(=O)OCC)CC3)ccc2c1=O	.	.	.	.	.	.
CC1CC(C)CN(CCCNC(=O)c2ccc3c(c2)ncn3C2CCCC2)C1 (centres undefined)	.	.	.	.	.	.
COc1ccc(C(=O)NNC(=S)NC(=O)c2cccnc2)cc1	.	.	.	.	.	.
O=C(Nc1ccc(Br)cc1)c1cccc(S(=O)(=O)Nc2cnc3ccccc3c2)c1	.	.	.	.	.	.
Cc1cc(C(=O)CSc2nc(N)cc(=O)[nH]2)c(C)n1CC1CCCO1 (centres undefined)	.	.	.	.	.	.
CCOC(=O)C1CCCN(C(=S)Nc2ccc(OC)cc2)C1 (centres undefined)	.	58	.	.	57	.
CC1(C(=O)NCC2CCCCC2)CCN1C(=O)Cc1ccc(-c2ccccc2)cc1 (centres undefined)	.	.	.	.	.	.
O=C(c1cccs1)N1CCN(C2CCN(Cc3ccccc3)CC2)CC1	.	39	.	.	.	.
CCc1nc2ccc(C(=O)NCCOc3ccc(OC)cc3)cn2c1N(CCC(C)C)CCN(C)C	.	.	.	.	34	.
COc1ccc(-c2nn(-c3ccccc3)cc2/C=N/NC(=O)c2ccc(Br)o2)cc1	.	44	.	.	.	.
On1ccccc1=S	24.5	.	.	.	.	.
O=S(=O)(/N=S1/CC=CCN1S(=O)(=O)c1ccccc1)c1ccccc1 (centres undefined)	.	.	.	.	20.7	.
Cc1ccc(C)c(NC(=O)COC(=O)c2cc3ccccc3oc2=O)c1	.	.	.	.	.	.
COc1ccc(NC(=O)c2oc3ccc(S(=O)(=O)N4CCC5(CC4)OCCO5)cc3c2C)cc1	.	34	.	.	.	.
CN(c1ccccc1)S(=O)(=O)c1cccc(NC(=O)CSc2nncs2)c1	29	.	.	.	.	.
O=C(CN1C(=O)NC2(CCCCCCC2)C1=O)NCc1ccccc1Cl	.	.	.	.	.	.
O=C(C[C@H]1C(=O)N(Cc2ccccc2)C[C@@H]1c1ccc(Br)cc1)Nc1ccc(Br)cc1	.	.	.	.	.	.
CCn1nc(C)c(CN2CCC(Oc3ccc(C(=O)N4CCCC4)cc3)CC2)c1C	.	.	.	.	.	.
Cc1ccc(S(=O)(=O)NCc2ccc(C(=O)NCCN(Cc3ccccc3)C(C)C)cc2)cc1	.	68	.	.	.	.
COc1ccc(C2=NOC(C(=O)NCc3cccs3)C2)cc1 (centres undefined)	.	56	.	.	.	.
COc1ccccc1-c1noc(-c2ccccc2C(=O)Nc2ccccc2)n1	.	.	.	.	.	.
S=C(NCc1ccc(Cl)cc1Cl)NC1CCCCC1	.	.	.	.	.	.
SMILES	CHO-K1 Ca antag	CHRM1 antagonist	CHRM1 PAM	CHO-K1 Ca ag	CHRM1 agonist	M1 PAM parental
CCOC(=O)C1CCCN(C(=O)Nc2ccccc2)C1 (centres undefined)	.	.	.	.	54	.
CCN(c1ccccc1)S(=O)(=O)c1ccc(C(=O)NC2CCN(Cc3ccccc3)CC2)cc1	.	66.2	.	.	.	.
O=C(Nc1ccc(OC(F)(F)F)cc1)Nc1cccc([N+](=O)[O-])c1	.	.	.	16	.	.
CCCCn1nnnc1C(c1ccc(OC)cc1)N1CCN(C/C=C/c2ccccc2)CC1 (centres undefined)	.	55	.	.	.	.
O=C(Cn1c2ccccc2c(=O)c2ccccc21)Nc1ccccc1F	.	.	.	.	.	.
Cc1ccc(Nc2nc(N)nc(N)c2N=O)cc1C	.	.	.	.	.	.
O=C(NCc1ccc(F)cc1)Nc1cccc(Cl)c1	30.5	.	.	.	.	.

High-throughput results from PubChem BioAssay.
